What all share (assay): NCI-60 one-dose screen, 48 h (100 = growth as untreated, 0 = no growth, -100 = all killed)
Holding throughout (details): 10 µM unless noted

Assay [1] concerns T-47D breast.
Assay [2] relates to BT-549 breast.
Assay [3] relates to MDA-MB-435 melanoma.
Assay [4] has as its system SW-620 colon.
Assay [5] has as its system MCF7 breast.
Assay [6] deals with HCT-116 colon.
Assay [7] deals with HCC-2998 colon.
Assay [8] has as its system KM12 colon.

Experimental findings from PubChem BioAssay (NCI) are described below.

Compounds without any hit were thinned out: in the full panel of roughly 83,000, 20% have a hit.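 Values shown are percent growth following 48 h exposure of cells in 96-well plates to a single concentration of compound; below 10 was considered active.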 A number with no mark means an inactive call. Activity calls are given as the source filed them.

In the case of `N#CCCN=Nc1c(O)[nH]c2ccc(F)cc12`, the growth is 96.4% in assay [1]; 108% in assay [2]; 96.6% in assay [3]; 98.3% in assay [4]; 93.9% in assay [5]; 95.1% in assay [6]. Further, the growth was 97.9% in assay [7] and 101% in assay [8].
With `O=C1c2cc3c(cc2-c2c1c1ccc(Cl)cc1c(=O)n2CCCN1CCOCC1)OCO3`, the growth was 28.6% in assay [1]; 59.6% in assay [2]; 85.4% in assay [3]; 57.2% in assay [4]; 18.5% in assay [5]; 56.3% in assay [6]. In addition, the figures for the growth in assay [7] and in assay [8] were 74.4% and 75.2%, respectively.
`Oc1cccc(-c2nc(N3CCOCC3)c3c4c(sc3n2)CCCC4)c1`: the growth in assay [1] was 9.18% (active); in assay [2], 45.4%; in assay [3], 59.7%; in assay [4] it was 63.3%; in assay [5] it was 42%; in assay [6], 66.5%. The results for the growth in assay [7] and in assay [8] were 81.9% and 62.6%, respectively.
In the case of `C=CC(COC(c1ccccc1)(c1ccccc1)c1ccccc1)N(CC)CC` (configuration not stated), the growth in assay [1] was 54.8%; in assay [2], 81.5%; in assay [3], 61.2%; in assay [4], 51.3%; in assay [5], 33.4%; in assay [6], 35.9%. For the same compound, the values for the growth in assay [7] and in assay [8] were 63% and 54.6%, respectively.
Regarding `CCOC(=O)C(C)(C#N)C1C=CCCC1` (configuration not stated), the growth in assay [1] is 84.5%; in assay [2], 111%; in assay [3] it was 100%; in assay [4], 91.2%; in assay [5] it was 92.7%; in assay [6], 93.2%. The growth was 43.5% in assay [7] and 90.5% in assay [8].
Turning to `Clc1ccc2c(NCCNc3nc(N4CCOCC4)nc4ccccc34)ccnc2c1`, the growth was -15% (active) in assay [1]; 93.5% in assay [2]; -8.79% (active) in assay [3]; 11.2% in assay [4]; 38.8% in assay [5]; -7.53% (active) in assay [6]. Besides, the growth in assay [7] is 32.3%; in assay [8], 13.3%.
As for `CC(=O)c1cc2c(N)c(C(=O)Nc3cccc4ccccc34)sc2nc1C`, the growth in assay [1] is 42.7%; in assay [2], 46.5%; in assay [3], -34% (active); in assay [4], 17.8%; in assay [5], 22.1%; in assay [6], 29.3%. The growth is 37.1% in assay [7] and 22% in assay [8].
Take `CN(C)c1ccc(N=Nc2ccccn2)c(O)c1`: the growth in assay [1] was 31.4%; in assay [2], 37%; in assay [3], 33.1%; in assay [4] it was 26.5%; in assay [5] it was 17.3%; in assay [6], 24.7%. For the same compound, the results for the growth in assay [7] and in assay [8] were 33.6% and 24.5%, respectively.
For the compound `Cc1ccc2oc(=O)cc(C3c4ccc([nH]4)C(c4cc(=O)oc5ccc(C)cc45)c4ccc([nH]4)C(c4cc(=O)oc5ccc(C)cc45)c4ccc([nH]4)C(c4cc(=O)oc5ccc(C)cc45)c4ccc3[nH]4)c2c1` (configuration not stated), the growth in assay [1] was -28.5% (active); in assay [2], -49.8% (active); in assay [3] it was -76.1% (active); in assay [4] it was -7.64% (active); in assay [5] it was -20.9% (active); in assay [6] it was -78.9% (active). Also, the growth in assay [7] is -68.9% (active); in assay [8] it was -73.9% (active).
For `COc1cc(/C=C/c2cc(/C=C/c3ccc(O)c(OC)c3)n(-c3c(C)cccc3C)c(=O)n2)ccc1O`, the growth was -4.26% (active) in assay [1]; -18.1% (active) in assay [2]; 2.28% (active) in assay [3]; 7.79% (active) in assay [4]; 1.69% (active) in assay [5]; 8.26% (active) in assay [6]. Moreover, the growth in assay [7] was 24.1%; in assay [8] it was 11.6%.
In the case of `CC(=O)c1cc2c(N)c(C(=O)Nc3cccc(F)c3C)sc2nc1C`, the growth is 80.6% in assay [1]; 80.9% in assay [2]; 4.9% (active) in assay [3]; 85.9% in assay [4]; 78.9% in assay [5]; 92.3% in assay [6]. Moreover, the growth in assay [7] is 85%; in assay [8], 87.1%.
For `CC1=C(O)C(=O)C(C(C#N)(C#N)C(C#N)C#N)C1` (configuration not stated), the growth in assay [1] was 107%; in assay [2], 95%; in assay [3], 96.8%; in assay [4] it was 102%; in assay [5], 92.1%; in assay [6], 102%. The growth was 95.3% in assay [7] and 97.7% in assay [8].
Take `O=S(=O)(Nc1ccc(NS(=O)(=O)c2ccccc2)c(Cl)c1)c1ccccc1`: the growth in assay [1] was 106%; in assay [2] it was 105%; in assay [3], 107%; in assay [4] it was 99.1%; in assay [5] it was 91.6%; in assay [6], 97.6%. For the same compound, the growth in assay [7] and in assay [8] was 104% in each case.
`Cc1nn(-c2cc(=O)[nH]c3ccccc23)c(N)c1C#N`: the growth in assay [1] is 104%; in assay [2], 110%; in assay [3] it was 106%; in assay [4] it was 103%; in assay [5], 97.5%; in assay [6] it was 107%. In addition, the growth in assay [7] was 115%; in assay [8] it was 101%.
